# Measured values: PubChem BioAssay (NCATS)
# Results filed as inconclusive are left out. A number with no mark means an inactive call. The source made the active and inactive calls. Calls come from the whole dose curve; as a rule, active = well fitted cell-killing curve with a large enough effect; inconclusive = small, poorly fitted or top-dose-only effect, or effect the other way; inactive = no such curve, though single readings can be large or run the other way.
# Test: qHTS of pediatric cancer cell lines to identify multiple opportunities for drug repurposing: Confirmatory screen for MG 63 (6-TG R) cells (AID 1347119); note: nearly all actives have a fitted effect of over 55% in size
# Conditions: MG-63 (6-TG resistant) osteosarcoma viability; series mostly up to 45.9 µM; activity change, negative = cytotoxicity: at the top concentration
# From the text: Drug repurposing or repositioning has been offered as a strategy for drug development in oncology programs. This approach has special potential for childhood cancers and other rare or orphan diseases, where the expected return on new drug development has been a disincentive to pharmaceuticals.
# In this project we exploit the poly-pharmacology of drugs to discover new indications via phenotypic screening of a panel of 19 well-characterized cell lines derived from solid tumors seen in children and adolescents. The goal is to identify approved drugs with previously unrecognized anticancer properties that has the potential to reveal new mechanisms and biological processes involved in carcinogenesis or drug resistance. We employed a titration-based paradigm (quantitative high-throughput screening or qHTS), where all compounds were tested at multiple concentrations for their effect on cell viability. Concentration-response curves (CRCs) were derived directly from the primary screen, and both potency and efficacy values were used to identify compounds with robust bioactivity profiles. We screened the NIH Chemical Genomics Center (NCGC) Pharmaceutical Collection (NPC) and Mechanism Interrogation Plate (MIPE) small molecule collections of approved and investigational compounds against these cell lines; and measured metabolically active cells after 48 hours of compound treatment as a proxy for cell viability.
# Assay Submitter: Nathalia J. Martinez, National Center for Advancing Translational Sciences, National Institutes of Health, Rockville, MD, USA; email: natalia.martinez@nih.gov
# [1] Shen, M et al. Quantitative high-throughput phenotypic screening of pediatric cancer cell lines identifies multiple opportunities for drug repurposing. Oncotarget 2017 Dec 19;9(4):4758-4772. PMID 29435139.
# The cells were obtained from University of North Carolina (UNC), Pediatric Preclinical Testing Program (PPT), and Coriell Institute (CI).
# qHTS cell viability assay:
# Cells were assayed in growth media at a density of 500-1,000 cells/well. Five microliters of cells were dispensed into 1,536-well, white, solid-bottom, TC-treated plates (Greiner Bio One) using a multidrop dispenser and incubated at 37 degrees C, 5% CO2, under a humidified atmosphere for 5 hours. Twenty-three nanoliters of compounds and controls (neutral control DMSO or positive control bortezomib at final concentration of 2.3 µM) were subsequently transferred by Kalypsys pintool. For primary screens, the MIPE collection was tested at 11-point dilutions (final concentrations range from 0.78 nM to 46 µM) and the NPC collection at 8-point dilutions (final concentrations range from 0.59 nM to 46 µM). Compounds tested in follow-up screens were assayed at 11-point dilutions. Cells were incubated for 48 hours, followed by addition of 3 µL of CellTiter-Glo (Promega). After a 15 min incubation at room temperature, samples were analyzed for luminescence intensity using a ViewLux High-throughput CCD imager equipped with clear filters.
# Potency is the fitted concentration of half-maximal effect.
SMILES,Potency,"activity change, negative = cytotoxicity"
O=NN(CCCl)C(=O)NCCCl,20.8 µM (active),–
CS(=O)(=O)c1ccc(C(=O)Nc2ccc(Cl)c(-c3ccccn3)c2)c(Cl)c1,–,-14.7%
O=C(c1cc(Cc2n[nH]c(=O)c3ccccc23)ccc1F)N1CCN(C(=O)C2CC2)CC1,–,-7.25%
CCC(C)(C)C(=O)O[C@H]1C[C@@H](C)C=C2C=C[C@H](C)[C@H](CC[C@@H]3C[C@@H](O)CC(=O)O3)[C@H]21,2.93 µM (active),–
Cc1c(CN2CCN(C(=O)C(C)C)CC2)sc2c(N3CCOCC3)nc(-c3cnc(N)nc3)nc12,0.369 µM (active),–
C[C@]1(c2nc3c(C(N)=O)cccc3[nH]2)CCCN1,–,-11.1%
NC(=O)c1ccc(I)c([N+](=O)[O-])c1,–,-20.4% [at 95.5 µM]
CCOc1cc(N2CCC(O)CC2)ccc1Nc1ncc2c(n1)N(C)c1ccccc1C(=O)N2C,4.14 µM (active),–
C#Cc1cccc(Nc2ncnc3cc(OCCOC)c(OCCOC)cc23)c1,16.5 µM (active),–
CN(C)c1ccc(C2Nc3ccc4ccccc4c3C3=C2C(=O)CC(C)(C)C3)cc1Br (stereo not drawn),7.59 µM (active),–
COc1ccc(-c2oc3cc(OC)ccc3c2C(=O)c2ccc(C#N)cc2)cc1,–,-18.2%
NCCCC(N)(C(=O)O)C(F)F (stereo not drawn),–,-1.61%
CCC(C)n1ncn(-c2ccc(N3CCN(c4ccc(OC[C@H]5CO[C@](Cn6cncn6)(c6ccc(Cl)cc6Cl)O5)cc4)CC3)cc2)c1=O (stereo partly drawn),–,-7.95%
OC(CN1CCC(Cc2ccc(F)cc2)CC1)c1ccc(Cl)cc1 (stereo not drawn),–,-7.65%
NC(N)=NC(=O)c1nc(Cl)c(N)nc1N,–,17.8%
CCOc1ccn(-c2ccc(F)cc2)c(=O)c1C(=O)Nc1ccc(Oc2ccnc(N)c2Cl)c(F)c1,10.4 µM (active),–
COc1cc(Nc2ncc3c(n2)-c2ccc(Cl)cc2C(c2c(F)cccc2OC)=NC3)ccc1C(=O)O,0.233 µM (active),–
Oc1cccc(-c2nc(N3CCOCC3)c3oc4ncccc4c3n2)c1,0.135 µM (active),–
CN1CCN(CCCN2c3ccccc3Sc3ccc(C(F)(F)F)cc32)CC1,23.3 µM (active),–
Nc1nc2ccc(OC(F)(F)F)cc2s1,18.5 µM (active),–
COCC(=O)NCC=Cc1ccc2ncnc(Nc3ccc(Oc4ccc(C)nc4)c(C)c3)c2c1,38 µM (active),–
Nc1nc2c(ncn2COCCO)c(=O)[nH]1,–,-27%
COc1ccc(-c2ccc3c(N4CCOC[C@H]4C)nc(N4CCOC[C@H]4C)nc3n2)cc1CO,0.0928 µM (active),–
